# Assay results: the supplement of paper PMC5919970
# Structures can show the parent of a compound that is named as a salt. The full ranking holds about 2,000 compounds; the median of “fractional viability relative to vehicle” is about 0.91, and the lowest 2% start at about 0.045. Many of the other results were omitted from the sample, so the lowest values are more common in it than they were.
# Test system: TYKNU
# Test: fractional viability relative to vehicle; TYKNU is a high-grade serous ovarian cancer line; higher = less growth inhibition
# Conditions: 72 h
# Method in brief: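 Drug treatment lasted 72 h, with cells grown at 37 °C in 5% CO2 in RPMI 1640 supplemented with 10% FBS. Beforehand, TYKNU control cells or their lentiCRISPRv2 knockout derivatives had been seeded at 500 cells per well into drug-stamped 384-well plates carrying a ~2100-compound library at 2 or 10 μM, in duplicate. Viability came from Cell Titer Glo luminescence, with averaged duplicate treatment wells normalised to duplicate control wells in the same plate position.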
# [1] = 2uM, genotype: DNM1L knockout (sgDNM1L #1)
# [2] = 2uM, genotype: sgCTRLA1 (non-targeting control)
# [3] = 10uM, genotype: DNM1L knockout (sgDNM1L #1)
# [4] = 10uM, genotype: sgCTRLA1 (non-targeting control)
smiles,measurement,setting,value
CC[C@@H]([C@H](C)O)n1ncn(-c2ccc(N3CCN(c4ccc(OC[C@@H]5CO[C@@](Cn6cncn6)(c6ccc(F)cc6F)C5)cc4)CC3)cc2)c1=O [Posaconazole],fractional viability,[1],0.919
same,fractional viability,[2],1.13
same,fractional viability,[3],0.868
same,fractional viability,[4],1.05
C=CC(=O)Nc1cccc(Nc2nc(Nc3ccc(N4CCN(C(C)=O)CC4)cc3OC)ncc2C(F)(F)F)c1,fractional viability,[1],0.528
same,fractional viability,[2],0.856
same,fractional viability,[3],0.24
same,fractional viability,[4],0.235
CCC(=O)Nc1cccc(Oc2nc(Nc3ccc(N4CCN(C)CC4)cc3OC)ncc2Cl)c1,fractional viability,[1],0.867
same,fractional viability,[2],0.981
same,fractional viability,[3],0.303
same,fractional viability,[4],0.347
C=CC(=O)Nc1cccc(Oc2nc(Nc3ccc(N4CCN(C)CC4)cc3OC)ncc2Cl)c1,fractional viability,[1],0.754
same,fractional viability,[2],0.963
same,fractional viability,[3],0.345
same,fractional viability,[4],0.492
C=CC(=O)Nc1cccc(Sc2nc(Nc3ccc(N4CCN(C)CC4)cc3)ncc2Cl)c1,fractional viability,[1],0.965
same,fractional viability,[2],0.898
same,fractional viability,[3],0.0379
same,fractional viability,[4],0.0337
C=CC(=O)Nc1ccc(CN2C(=O)N(c3cc(OC)cc(OC)c3)Cc3cnc(Nc4ccc(N5CCN(C)CC5)cc4)nc32)cc1,fractional viability,[1],0.926
same,fractional viability,[2],0.803
same,fractional viability,[3],0.0593
same,fractional viability,[4],0.0423
C=CC(=O)Nc1cccc(Oc2nc(Nc3ccc(N4CCN(C)CC4)cc3)ncc2Cl)c1,fractional viability,[1],0.338
same,fractional viability,[2],0.355
same,fractional viability,[3],0.157
same,fractional viability,[4],0.146
C[C@@H](Nc1cc(F)cc(F)c1)c1cc(C(=O)N(C)C)cc2c(=O)cc(N3CCOCC3)oc12,fractional viability,[1],0.647
same,fractional viability,[2],0.847
same,fractional viability,[3],0.701
same,fractional viability,[4],0.566
CN(C)C/C=C/C(=O)Nc1cc2c(Nc3ccc(F)c(Cl)c3)ncnc2cc1O[C@H]1CCOC1 [Afatinib (BIBW2992)],fractional viability,[1],0.578
same,fractional viability,[2],0.809
same,fractional viability,[3],0.0953
same,fractional viability,[4],0.0868
CN(C)C/C=C/C(=O)Nc1cc2c(Nc3ccc(F)c(Cl)c3)ncnc2cc1O[C@H]1CCOC1 [Afatinib (BIBW2992) Dimaleate],fractional viability,[1],0.77
same,fractional viability,[2],0.984
same,fractional viability,[3],0.77
same,fractional viability,[4],0.767
O=S(=O)(N=Cc1c(O)ccc2ccccc12)c1cccs1,fractional viability,[1],0.71
same,fractional viability,[2],0.953
same,fractional viability,[3],0.696
same,fractional viability,[4],0.77
NC(=O)c1noc([C@H](CCCC2CCCCC2)CC(=O)NO)n1,fractional viability,[1],0.928
same,fractional viability,[2],1.03
same,fractional viability,[3],0.623
same,fractional viability,[4],0.827
CNS(=O)(=O)Nc1nccc(Cc2c(C)c3ccc(Oc4ncccn4)cc3oc2=O)c1F,fractional viability,[1],0.326
same,fractional viability,[2],0.304
same,fractional viability,[3],0.239
same,fractional viability,[4],0.199
COc1cc2ncnc(Nc3ccc(F)c(Cl)c3)c2cc1OCCCN1CCOCC1 [Gefitinib (ZD1839)],fractional viability,[1],1
same,fractional viability,[2],1.11
same,fractional viability,[3],0.492
same,fractional viability,[4],0.555
COc1cc2c(Oc3ccc4[nH]c(C)cc4c3F)ncnc2cc1OCCCN1CCCC1 [Cediranib (AZD2171)],fractional viability,[1],0.99
same,fractional viability,[2],0.847
same,fractional viability,[3],0.0461
same,fractional viability,[4],0.0421
Cc1cc2c(F)c(Oc3ncnn4cc(OC[C@@H](C)O)c(C)c34)ccc2[nH]1,fractional viability,[1],0.804
same,fractional viability,[2],0.956
same,fractional viability,[3],0.487
same,fractional viability,[4],0.469
Cc1ncc(CCCN(C)C)cc1Nc1ncc2c(n1)-c1ccc(C(F)(F)F)cc1NC(=S)C2,fractional viability,[1],0.211
same,fractional viability,[2],0.231
same,fractional viability,[3],0.259
same,fractional viability,[4],0.251
CC(C)(C)C[C@@H]1N[C@@H](C(=O)N[C@H]2CC[C@H](O)CC2)[C@H](c2cccc(Cl)c2F)[C@]12C(=O)Nc1cc(Cl)ccc12,fractional viability,[1],0.274
same,fractional viability,[2],0.277
same,fractional viability,[3],0.259
same,fractional viability,[4],0.225
CCN(CC)CCN(Cc1ccc(-c2ccc(C(F)(F)F)cc2)cc1)C(=O)Cn1c(SCc2ccc(F)cc2)nc(=O)c2c1CCC2,fractional viability,[1],0.329
same,fractional viability,[2],0.569
same,fractional viability,[3],0.0156
same,fractional viability,[4],0.00842
CC(C)(C)C(=O)Nc1ccc2c(c1)C(=O)C(=O)c1ccccc1-2,fractional viability,[1],0.175
same,fractional viability,[2],0.0968
same,fractional viability,[3],0.0236
same,fractional viability,[4],0.0127
CC(=O)Nc1ccccc1 [Acetanilide],fractional viability,[1],0.896
same,fractional viability,[2],1.08
same,fractional viability,[3],0.878
same,fractional viability,[4],1.14
CCCc1nc(C(C)(C)O)c(C(=O)OCc2oc(=O)oc2C)n1Cc1ccc(-c2ccccc2-c2nnn[nH]2)cc1 [Olmesartan Medoxomil],fractional viability,[1],0.907
same,fractional viability,[2],0.929
same,fractional viability,[3],1.1
same,fractional viability,[4],1.02
"CC(C)(C)C#Cc1cc(N(C(=O)[C@H]2CC[C@H](C)CC2)[C@H]2CC[C@H](O)CC2)c(C(=O)O)s1 [VX-222 (VCH-222, Lomibuvir)]",fractional viability,[1],0.983
same,fractional viability,[2],1.03
same,fractional viability,[3],0.818
same,fractional viability,[4],0.95
NC(=O)c1cnc(N[C@@H]2CCCC[C@@H]2N)nc1Nc1cccc(-n2nccn2)c1,fractional viability,[1],0.751
same,fractional viability,[2],0.853
same,fractional viability,[3],0.185
same,fractional viability,[4],0.142
Fc1ccc(CNc2ncnc3ccc(F)cc23)cc1 [Spautin-1],fractional viability,[1],0.675
same,fractional viability,[2],0.763
same,fractional viability,[3],0.67
same,fractional viability,[4],0.447
NNC(=O)c1ccncc1 [Isoniazid],fractional viability,[1],0.893
same,fractional viability,[2],1.14
same,fractional viability,[3],0.875
same,fractional viability,[4],1.06
O=C(NNc1ccccc1)c1ccncc1,fractional viability,[1],0.723
same,fractional viability,[2],0.931
same,fractional viability,[3],0.801
same,fractional viability,[4],0.659
O=C(/C=C/c1ccc2ccccc2n1)c1ccncc1,fractional viability,[1],0.0494
same,fractional viability,[2],0.0683
same,fractional viability,[3],0.0258
same,fractional viability,[4],0.0162
Cc1ccc(NC(=O)Nc2cc(C(F)(F)F)ccc2F)cc1Nc1ccc2c(c1)NC(=O)/C2=C\c1ccc[nH]1,fractional viability,[1],0.873
same,fractional viability,[2],0.905
same,fractional viability,[3],0.918
same,fractional viability,[4],0.825
CCOC(=O)c1c(CSc2ccccc2)n(C)c2cc(Br)c(O)c(CN(C)C)c12 [Arbidol HCl],fractional viability,[1],0.913
same,fractional viability,[2],1.07
same,fractional viability,[3],0.611
same,fractional viability,[4],0.645
CCOC(=O)[C@H](CCc1ccccc1)N[C@@H](C)C(=O)N1C(=O)N(C)C[C@H]1C(=O)O [Imidapril HCl],fractional viability,[1],0.976
same,fractional viability,[2],1.1
same,fractional viability,[3],0.958
same,fractional viability,[4],1.17
CC(C)C[C@H](NC(=O)CNC(=O)c1cc(Cl)ccc1Cl)B1OC(=O)C(CC(=O)O)(CC(=O)O)O1,fractional viability,[1],0.13
same,fractional viability,[2],0.0935
same,fractional viability,[3],0.0814
same,fractional viability,[4],0.0756
COc1cccc2c1C(=O)c1c(O)c3c(c(O)c1C2=O)C[C@@](O)(C(=O)CO)C[C@@H]3O[C@H]1C[C@H](N)[C@H](O)[C@H](C)O1 [Doxorubicin (Adriamycin)],fractional viability,[1],0.377
same,fractional viability,[2],0.212
same,fractional viability,[3],0.437
same,fractional viability,[4],0.323
COc1cccc2c1C(=O)c1c(O)c3c(c(O)c1C2=O)C[C@@](O)(C(C)=O)C[C@@H]3O[C@H]1C[C@H](N)[C@H](O)[C@H](C)O1 [Daunorubicin HCl],fractional viability,[1],0.392
same,fractional viability,[2],0.254
same,fractional viability,[3],0.0554
same,fractional viability,[4],0.0241
CC(=O)[C@]1(O)Cc2c(O)c3c(c(O)c2[C@@H](O[C@H]2C[C@H](N)[C@H](O)[C@H](C)O2)C1)C(=O)c1ccccc1C3=O [Idarubicin HCl],fractional viability,[1],0.362
same,fractional viability,[2],0.165
same,fractional viability,[3],0.042
same,fractional viability,[4],0.021
Nc1cccc(S(=O)(=O)N2CCCN(S(=O)(=O)c3ccc4c(c3)OCCO4)CC2)c1,fractional viability,[1],0.767
same,fractional viability,[2],0.995
same,fractional viability,[3],0.742
same,fractional viability,[4],0.647
